From PubChem BioAssay (NCATS)
Active and inactive are the calls of the source. Entries that show only a call come without a potency. The call rests on the fitted dose curve; in most records, active means well fitted inhibition curve with a large enough effect; inconclusive means small, poorly fitted or top-dose-only effect; inactive means flat fitted curve, though single readings scatter.

Test system: Nanoluciferase (engineered Oplophorus gracilirostris luciferase)
Assay: Primary Nanoluciferase (NLuc) qHTS assay for identification of artifact compounds. (AID 1845222);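 further: NLuc secreted into diluted conditioned medium of S16 cells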
Conditions: NLuc-conditioned medium, Nano-Glo luminescence, 5 min; series mostly up to 54.1 µM
Summary of the method: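 S16 cell supernatant NLuc, 1:55; cpds qHTS; 15 min RT dark; Nano-Glo substrate 1:100, 5 min; luminescence; Hill fit of % inhibition.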

SMILES | Potency
COc1ccc(C2COc3cc(O)ccc3C2)c(O)c1OC (stereo unspecified) | inactive
C/C=C/C=C/C=C/C(=O)OC1C=C2C(O)OC(=O)[C@]2(O)[C@@]2(C)CCCC(C)(C)[C@H]12 (stereo partly specified) | inactive
CC1(C)CC[C@]2(C(=O)O[C@@H]3O[C@H](CO)[C@@H](O)[C@H](O)[C@H]3O)[C@H](O)C[C@]3(C)C(=CCC4[C@@]5(C)CC[C@H](O[C@@H]6OC[C@@H](O)[C@H](O)[C@H]6O)[C@@](C)(C(=O)O)C5CC[C@]43C)[C@@H]2C1 (stereo partly specified) | inactive
CC1CCC2C(C)(C)C(O)C(O)CC2(C)C12Cc1c(O)cc(CO)c(C=O)c1O2 (stereo unspecified) | inactive
CCOC(=O)C(CCc1ccccc1)NC(C)C(=O)N1Cc2ccccc2CC1C(=O)O (stereo unspecified) | inactive
C[C@@H]1O[C@@H](O[C@H]2[C@H](Oc3cc(O)c(C(=O)CCc4ccc(O)cc4)c(O)c3)O[C@H](CO)[C@@H](O)[C@@H]2O)[C@H](O)[C@H](O)[C@H]1O | inactive
O=C(/C=C/c1ccc(O)cc1)OC[C@H]1O[C@H](O[C@@]2(CO)O[C@@H](CO)[C@H](O)[C@H]2O)[C@H](O)[C@@H](O)[C@@H]1O | inactive
C[C@@H]1O[C@@H](OC[C@H]2O[C@@H](OCc3ccccc3)[C@H](O)[C@@H](O)[C@@H]2O)[C@H](O)[C@H](O)[C@H]1O | inactive
CC(C)C1CCC(C(=O)N[C@@H](Cc2ccccc2)C(=O)O)CC1 (stereo partly specified) | inactive
C=CC(C)(O)CCC1C(C)(O)CCC2C(C)(C)CCCC21C (stereo unspecified) | inactive
CC1CC2OCC3(O)CCC(O)C(C14CC(c1ccoc1)OC4=O)C23CO (stereo unspecified) | inactive
